The record followed here is PubChem BioAssay (Tox21).

The structures appear in SMILES notation. Results filed as inconclusive are left out. Calls of active or inactive are those of the source. Unless noted, calls come from the whole dose curve; as a rule, active = well fitted curve in the direction sought with a large enough effect in the repeat runs; inconclusive = weak or mixed curves; inactive = no such curve, though single readings can be large; an effect the other way counts as inactive or inconclusive.

Assay [1] deals with Peroxisome proliferator-activated receptor delta (Homo sapiens) (UniProt Q03181). Nature of the assay: qHTS assay to identify small molecule agonists of the peroxisome proliferator-activated receptor delta (PPARd) signaling pathway (AID 743212; calls by dose curve). In a few lines: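 Tox21 library screened in GeneBLAzer PPARd UAS-bla HEK293H cells. After compound treatment at 37 C, a FRET-based beta-lactamase substrate was applied for 2 h and fluorescence recorded.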

Assay [2] has the same target. As to the kind of experiment: qHTS assay to identify small molecule antagonists of the peroxisome proliferator-activated receptor delta (PPARd) signaling pathway (AID 743215; active = well fitted inhibition curve with a large enough effect in the signal ratio in the repeat runs, not every such curve was filed as active; the % refers to the signal ratio;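 note: cells stimulated with agonist L165041 at 300 nM final during compound exposure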; note: potency is the fitted concentration of half-maximal effect). In short, it runs like this: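 Agonist L165041 (300 nM final) added with compound to PPARd-bla HEK293H UAS-bla reporter cells; 17 h incubation at 37 C. Read-out: LiveBLAzer FRET substrate, 2 h at room temperature, fluorescence intensity.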
Background: qHTS replaces the single test concentration by a dilution series.

A short description of assay [3]: qHTS assay to identify small molecule agonists of the farnesoid-X-receptor (FXR) signaling pathway - cell viability counter screen (AID 743218). Note: nearly all actives have a fitted effect of over 45% in size. Note: potency is the fitted concentration of half-maximal effect. In a few lines: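 Viability counter screen in the same wells: CellTiter-Glo luminescence, 30 min room-temperature incubation, measured after the beta-lactamase read. Cells were GeneBLAzer FXR-UAS-bla HEK 293T, compound-treated 16 h at 37C.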

For assay [4], the target named is Vitamin D3 receptor (Homo sapiens) (UniProt P11473). Nature of the assay: qHTS assay to identify small molecule agonists of the vitamin D receptor (VDR) signaling pathway (AID 743222; calls by dose curve; note: potency is the fitted concentration of half-maximal effect). In a few lines: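 Agonist mode, beta-lactamase reporter: fluorescence from LiveBLAzer B/G FRET substrate (2 h, room temperature) read after 16 h compound treatment at 37 C of VDR-bla cells, which were pre-incubated 4 h after seeding.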

Assay [5] can be described thus: qHTS assay to identify small molecule agonists of the endoplasmic reticulum stress response signaling pathway (AID 1159516; active = well fitted activation curve with a large enough effect in the signal ratio in the repeat runs, not every such curve was filed as active; the % refers to the signal ratio; note: potency is the fitted concentration of half-maximal effect). In short, it runs like this: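 Ratiometric FRET readout (405 nm excitation; 460 and 530 nm emission) of a beta-lactamase gene driven by the ER stress response element, after 2 hr substrate loading. HeLa ESRE-bla cells were seeded overnight and treated with compounds for only 5 hr at 37 C.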

For assay [6], the target named is Nuclear receptor ROR-gamma (Homo sapiens) (UniProt P51449). As to the kind of experiment: qHTS assay to identify small molecule antagonists of the retinoid-related orphan receptor gamma (ROR-gamma) signaling pathway (AID 1159521; note: nearly all actives have a fitted effect of over 50% in size; note: potency is the fitted concentration of half-maximal effect). In short, it runs like this:
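CHO Tet-on RORγ, RORE-luc reporter. Cpd 2 h pre-incubation, then dox hyclate 1 uM final, 16 h, 37 C/5% CO2. ONE-Glo luminescence; decrease = antagonist.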

Assay [7] in a line: qHTS assay to identify small molecule agonists of the RXR signaling pathway - cell viability counter screen (AID 1159529). Note: nearly all actives have a fitted effect of over 50% in size. Note: potency is the fitted concentration of half-maximal effect. In a few lines: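 HEK 293T RXRa-bla cells, 2% CS-FBS; 5 h settle; cpd 16 h 37 C, 5% CO2; CellTiter-Glo 30 min RT, luminescence. Tetraoctyl ammonium bromide as positive control.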
A short description of assay [8]: qHTS assay to identify small molecule agonists of the peroxisome proliferator-activated receptor delta (PPARd) signaling pathway - cell viability counter screen (AID 743211). Note: nearly all actives have a fitted effect of over 55% in size. Note: potency is the fitted concentration of half-maximal effect. In a few lines: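 HEK293H PPARd-bla, 3000 cells/well; 5 h preincubation 37C/5% CO2; cpd in DMSO, 17 h 37C; B/G FRET substrate 2 h RT; CellTiter-Glo 30 min RT, luminescence.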
Assay [9] has as its target Bile acid receptor (Homo sapiens) (UniProt Q96RI1). As to the kind of experiment: qHTS assay to identify small molecule agonists of the farnesoid-X-receptor (FXR) signaling pathway (AID 743220; active = well fitted activation curve with a large enough effect in the signal ratio in the repeat runs, not every such curve was filed as active; the % refers to the signal ratio; note: potency is the fitted concentration of half-maximal effect). In short, it runs like this:
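FXR-UAS-bla HEK 293T cells carrying a UAS-driven beta-lactamase reporter were plated for 5 h at 37C/5% CO2, then exposed to DMSO-dissolved Tox21 10K compounds for 16 h at 37C. A LiveBLAzer B/G FRET substrate was loaded for 2 h at room temperature before fluorescence reading.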

The nature of assay [10]: qHTS assay to identify small molecule antagonists of the farnesoid-X-receptor (FXR) signaling pathway - cell viability counter screen (AID 743221; active = well fitted cell-killing curve with a large enough effect in the repeat runs, not every such curve was filed as active; note: nearly all actives have a fitted effect of over 50% in size; note: potency is the fitted concentration of half-maximal effect). In short, it runs like this: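 Luminescence from CellTiter-Glo measures cytotoxicity in GeneBLAzer FXR-UAS-bla HEK 293T cells. Cells were exposed to compounds with 50 uM chenodeoxycholic acid (final) for 16 h at 37 C, in wells also used for the reporter readout.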

The nature of assay [11]: qHTS assay to identify small molecule agonists of the vitamin D receptor (VDR) signaling pathway - cell viability counter screen (AID 743224). Note: nearly all actives have a fitted effect of over 50% in size. Note: potency is the fitted concentration of half-maximal effect. In short, it runs like this:
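Counter screen run in the same wells as the VDR-bla reporter assay: CellTiter-Glo luminescence, 30 min at room temperature, after 16 h compound treatment at 37C of cells pre-plated for 4 h.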

Assay [12] is described as follows: qHTS assay to identify small molecule agonists of the AP-1 signaling pathway (AID 1159526; calls by dose curve).
Assay [13] in a line: qHTS assay to identify small molecule antagonists of the peroxisome proliferator-activated receptor delta (PPARd) signaling pathway - cell viability counter screen (AID 743213). Note: nearly all actives have a fitted effect of over 50% in size. Note: potency is the fitted concentration of half-maximal effect. In a few lines: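 PPARd-bla HEK293H cells were treated with compounds plus agonist L165041 (300 nM final) for 17 h at 37 C. Viability was then read in the same wells by CellTiter-Glo luminescence after 30 min at room temperature.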

The target of assay [14] is Bile acid receptor (Homo sapiens) (UniProt Q96RI1). As to the kind of experiment: qHTS assay to identify small molecule antagonists of the farnesoid-X-receptor (FXR) signaling pathway (AID 743217; active = well fitted inhibition curve with a large enough effect in the signal ratio in the repeat runs, not every such curve was filed as active; the % refers to the signal ratio; note: potency is the fitted concentration of half-maximal effect). In a few lines: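 Antagonist mode: chenodeoxycholic acid at 50 uM final stimulates a UAS-driven beta-lactamase reporter in HEK 293T FXR-bla cells during 16 h, 37C compound exposure. Read-out is FRET substrate fluorescence after 2 h at room temperature.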

The target in assay [15] is Vitamin D3 receptor (Homo sapiens) (UniProt P11473). Nature of the assay: qHTS assay to identify small molecule antagonists of the vitamin D receptor (VDR) signaling pathway (AID 743223; active = well fitted inhibition curve with a large enough effect in the signal ratio in the repeat runs, not every such curve was filed as active; the % refers to the signal ratio; note: potency is the fitted concentration of half-maximal effect). In short, it runs like this: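 Antagonist mode uses 1alpha,25-dihydroxyvitamin D3 at 3 nM final as stimulus. VDR-bla cells receive compounds in DMSO, incubate 16 h at 37C, then a beta-lactamase FRET substrate for 2 h at room temperature before fluorescence measurement.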

A short description of assay [16]: qHTS assay to identify small molecule agonists of the endoplasmic reticulum stress response signaling pathway - cell viability counter screen (AID 1159517; calls by dose curve; note: nearly all actives have a fitted effect of over 50% in size; note: potency is the fitted concentration of half-maximal effect). In a few lines: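 In parallel with the ESRE reporter read, cytotoxicity was scored by CellTiter-Glo luminescence (30 min, room temperature) on HeLa ESRE-bla cells dosed for 5 hr.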
Assay [17] is described as follows: qHTS assay to identify small molecule antagonists of the retinoid-related orphan receptor gamma (ROR-gamma) signaling pathway - cell viability counter screen (AID 1159520). Note: nearly all actives have a fitted effect of over 50% in size. Note: potency is the fitted concentration of half-maximal effect. In short, it runs like this: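 Tet-on ROR gamma CHO cells were given compounds for 2 hr, then doxycycline hyclate at 1 uM final, and incubated 16 hr at 37 C. Viability was measured as ATP content by CellTiter-Glo luminescence.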

Assay [18] is described as follows: qHTS assay to identify small molecule agonists of the AP-1 signaling pathway - cell viability counter screen (AID 1159525; calls by dose curve; note: nearly all actives have a fitted effect of over 55% in size; note: potency is the fitted concentration of half-maximal effect). In short, it runs like this: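 Same-well cytotoxicity counter screen of the Tox21 10K library in ME-180 cells. The readout is ATP-dependent luminescence after 5 h compound treatment. Data are normalised to DMSO and tetra n-octyl ammonium bromide controls.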

A short description of assay [19]: qHTS assay to identify small molecule antagonists of the vitamin D receptor (VDR) signaling pathway - cell viability counter screen (AID 743225). In a few lines: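 Read-out: CellTiter-Glo luminescence measured 30 min after reagent addition at room temperature. Cells were VDR-bla HEK 293T exposed 16 h at 37C, 5% CO2, to compound with 3 nM final calcitriol agonist.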

Assay [20] has as its target Retinoic acid receptor RXR-alpha (Homo sapiens) (UniProt P19793). As to the kind of experiment: qHTS assay to identify small molecule agonists of the RXR signaling pathway (AID 1159527; calls by dose curve; note: nearly all actives have a fitted effect of over 35% in size). In a few lines:
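Read-out: beta-lactamase FRET ratio (405 nm excitation, 460 and 530 nm emission) after 2 hr substrate loading at room temperature. Cells were RXR-alpha-UAS-bla HEK 293T treated with compounds for 16 hr in 2% charcoal-stripped FBS medium.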

Sequence of Peroxisome proliferator-activated receptor delta (Homo sapiens) (Q03181 whole entry, looked up): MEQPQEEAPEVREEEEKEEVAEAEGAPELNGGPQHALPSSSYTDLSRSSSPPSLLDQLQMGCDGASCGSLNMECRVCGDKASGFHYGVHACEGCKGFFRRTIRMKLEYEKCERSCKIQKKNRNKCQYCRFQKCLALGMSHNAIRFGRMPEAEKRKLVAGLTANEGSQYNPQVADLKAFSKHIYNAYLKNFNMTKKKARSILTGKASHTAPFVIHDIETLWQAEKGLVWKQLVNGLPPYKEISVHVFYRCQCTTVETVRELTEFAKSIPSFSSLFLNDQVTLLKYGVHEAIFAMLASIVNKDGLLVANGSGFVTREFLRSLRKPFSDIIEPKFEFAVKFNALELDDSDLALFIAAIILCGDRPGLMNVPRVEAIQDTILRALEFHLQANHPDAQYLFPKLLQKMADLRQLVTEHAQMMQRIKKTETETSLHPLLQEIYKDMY
Sequence of Bile acid receptor (Homo sapiens) (Q96RI1 whole entry, looked up): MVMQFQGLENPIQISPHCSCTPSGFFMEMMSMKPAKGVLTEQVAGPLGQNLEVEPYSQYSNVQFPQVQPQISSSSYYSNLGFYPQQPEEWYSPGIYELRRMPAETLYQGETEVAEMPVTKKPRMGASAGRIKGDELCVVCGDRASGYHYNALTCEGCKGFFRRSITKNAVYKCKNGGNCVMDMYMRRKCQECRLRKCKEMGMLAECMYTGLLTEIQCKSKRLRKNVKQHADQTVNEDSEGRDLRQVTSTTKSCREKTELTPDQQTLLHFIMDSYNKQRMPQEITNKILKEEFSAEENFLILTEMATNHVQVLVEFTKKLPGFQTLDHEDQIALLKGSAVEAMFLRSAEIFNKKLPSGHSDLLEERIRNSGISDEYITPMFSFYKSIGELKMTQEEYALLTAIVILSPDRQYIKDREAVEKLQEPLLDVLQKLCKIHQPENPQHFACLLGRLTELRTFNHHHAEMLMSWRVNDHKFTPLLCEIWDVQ
Sequence of Vitamin D3 receptor (Homo sapiens) (P11473 whole entry, looked up): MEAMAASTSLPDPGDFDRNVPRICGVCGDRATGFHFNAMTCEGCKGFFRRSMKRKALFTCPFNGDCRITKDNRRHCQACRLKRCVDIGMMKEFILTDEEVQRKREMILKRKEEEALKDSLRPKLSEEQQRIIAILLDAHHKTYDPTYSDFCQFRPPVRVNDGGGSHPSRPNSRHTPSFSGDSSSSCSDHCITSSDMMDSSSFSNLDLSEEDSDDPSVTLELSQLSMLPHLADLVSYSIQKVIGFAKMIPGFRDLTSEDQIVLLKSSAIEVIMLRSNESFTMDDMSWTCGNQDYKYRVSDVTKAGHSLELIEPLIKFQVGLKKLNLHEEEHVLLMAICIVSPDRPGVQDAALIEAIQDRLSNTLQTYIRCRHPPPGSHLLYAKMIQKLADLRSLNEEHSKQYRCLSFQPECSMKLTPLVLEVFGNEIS
Sequence of Retinoic acid receptor RXR-alpha (Homo sapiens) (P19793 whole entry, looked up): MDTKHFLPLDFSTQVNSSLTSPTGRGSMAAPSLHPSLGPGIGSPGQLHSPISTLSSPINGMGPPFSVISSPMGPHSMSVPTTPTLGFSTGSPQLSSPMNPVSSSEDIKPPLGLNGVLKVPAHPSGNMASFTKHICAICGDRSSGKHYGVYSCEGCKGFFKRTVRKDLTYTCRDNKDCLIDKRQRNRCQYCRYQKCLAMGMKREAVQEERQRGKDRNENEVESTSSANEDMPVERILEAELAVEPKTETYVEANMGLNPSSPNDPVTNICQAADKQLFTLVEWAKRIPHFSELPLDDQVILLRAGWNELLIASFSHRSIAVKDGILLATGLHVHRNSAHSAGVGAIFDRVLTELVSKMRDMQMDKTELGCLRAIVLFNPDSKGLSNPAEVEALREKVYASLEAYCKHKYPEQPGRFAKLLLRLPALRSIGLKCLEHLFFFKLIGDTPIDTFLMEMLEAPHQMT

For `CC(C)c1ccc(O)c(C(C)C)c1`, the call in assay [1] was inactive. Also, the Potency result in assay [2], in [3], in [4], in [5] and in [6] was “inactive” throughout. Further, the Potency in [7] was 38.9 µM (active).

In the case of `CC(=O)OC(OC(C)=O)c1ccc([N+](=O)[O-])o1`, the values for the Potency in [8], in assay [6] and in [7] were 49.8 µM (active), 31.2 µM (active) and 49.8 µM (active), respectively. Besides, in assay [5], the Potency result is “inactive”.

Turning to `C[C@]12CC[C@H]3C(=CCc4cc(O)ccc43)[C@@H]1CCC2=O`, the Potency result in assay [8], in assay [2], in [3], in assay [9], in assay [10] and in assay [4] was “inactive” in each case. Also, the Potency entry in assay [11], in [5], in assay [6] and in assay [12] was “inactive” in each case. Besides, the outcome in [1] was inactive. Also, in [7], the Potency is 21.9 µM (active).

Consider `C=CC(=O)OCC(O)COc1ccccc1` (stereo unspecified), for which the Potency is 49 µM (active) in [8], 34.7 µM (active) in assay [3] and 61.1 µM (active) in assay [6]. In addition, the compound was called inactive in [1]. Further, the Potency entry in assay [10], in [5] and in assay [7] was “inactive” each time.

On to `SCCCCCCCCS`, for which the Potency entry in assay [8], in assay [13], in assay [2], in assay [14], in assay [3] and in [9] was “inactive” throughout. In addition, the Potency result in assay [10], in [4], in [15], in assay [11], in assay [17] and in assay [6] was “inactive” each time. Moreover, the Potency result in assay [18], in assay [12] and in [7] was “inactive” throughout. In addition, in assay [1], the outcome was inactive. Also, the Potency in [16] was 34.7 µM (active).

Consider `COC(=O)C1=C(C)NC(C)=C(C(=O)OCCCN2CCC(c3ccccc3)(c3ccccc3)CC2)C1c1cccc([N+](=O)[O-])c1` (stereo unspecified), for which the Potency in assay [8] is 10.6 µM (active); in [13], 11.9 µM (active); in assay [3], 11.9 µM (active); in assay [10], 26.6 µM (active); in assay [11] it was 26.6 µM (active); in assay [19] it was 23.9 µM (active). For the same compound, the Potency entry in [5] and in [18] was “inactive” in each case.

`O=C1C=CC(=O)N1c1ccccc1`: the Potency in [8] was 15.5 µM (active); in [13], 15.5 µM (active); in [14], 54.9 µM (active); in assay [3], 49 µM (active); in assay [15], 12.3 µM (active); in assay [11] it was 11 µM (active). Moreover, the Potency in assay [19] was 15.5 µM (active); in assay [16] it was 34.7 µM (active); in [17] it was 15.4 µM (active); in assay [6], 7.7 µM (active); in [18], 24.5 µM (active); in [7], 15.5 µM (active). In addition, in [20], the Potency result is “inactive”.

On to `COC(=O)CC#N`, for which the Potency entry in [13], in [3], in assay [10], in assay [5], in [17] and in assay [18] was “inactive” in each case. Further, the Potency result in [12], in assay [20] and in [7] was “inactive” each time.

For `CCOC(=O)C1=C(C)NC(C)=C(C(=O)OCC)C1c1ccccc1/C=C/C(=O)OC(C)(C)C`, the Potency is 18.8 µM (active) in assay [13]; 23.7 µM (active) in assay [3]; 33.5 µM (active) in assay [9]; 29.8 µM (active) in assay [4]; 19 µM (active) in assay [5]; 29.8 µM (active) in assay [17]. In assay [18], the Potency is 26.8 µM (active). For the same compound, the Potency result in assay [11] and in [20] was “inactive” throughout.

Take `NCCCCCCNCCCCCCN`: the Potency entry in assay [8], in assay [13], in assay [2], in assay [14], in [3] and in assay [9] was “inactive” in each case. Also, the Potency result in assay [10], in assay [4], in [15], in [16], in [17] and in [6] was “inactive” in each case. The Potency result in assay [18], in assay [12], in assay [20] and in assay [7] was “inactive” in each case. The outcome in assay [1] was inactive.

Consider `CCN(CC)CCOc1ccc(C(O)(Cc2ccc(Cl)cc2)c2ccc(C)cc2)cc1` (stereo unspecified), for which the Potency is 13.3 µM (active) in assay [13]; 29.8 µM (active) in [2]; 13.3 µM (active) in assay [3]; 29.8 µM (active) in assay [10]; 29.8 µM (active) in [6]; 21.3 µM (active) in assay [7]. Besides, the Potency entry in [9] and in assay [5] was “inactive” in each case.
